# Results published in PubChem BioAssay (NCATS).
# Records with an inconclusive call do not appear. A call without a number means that no potency is given here. Activity calls are given as the source filed them. The call rests on the fitted dose curve; in most records, active means well fitted curve in the direction sought with a large enough effect; inconclusive means small, poorly fitted or top-dose-only effect, or another doubt; inactive means no such curve, though single readings can be large; an effect the other way counts as inactive or inconclusive.
# Assays:
# [1] = Quantitative High-Throughput drug screen in 47 multiple myeloma cell lines against the NCATS MIPE library collection: ARD_JJKsccE7 cell viability assay (AID 1918929; further: potency means the concentration at half of the fitted maximal effect)
# In short: (§1)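 Luminescent ATP measurement with CellTiter-Glo gives viability, scaled between DMSO-only wells (100%) and media-only wells (0%). Cells, 500 per well, faced library compounds for 48 hours at 37C.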
# [2] = Quantitative High-Throughput drug screen in 47 multiple myeloma cell lines against the NCATS MIPE library collection: Karpas620_DSMZ cell viability assay (AID 1918959); further: nearly all actives have a fitted effect of over 30% in size; further: potency means the concentration at half of the fitted maximal effect
# In short: as §1
# [3] = Quantitative High-Throughput drug screen in 47 multiple myeloma cell lines against the NCATS MIPE library collection: KMM1_JCRB cell viability assay (AID 1918960); further: nearly all actives have a fitted effect of over 30% in size; further: potency means the concentration at half of the fitted maximal effect
# In short: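 Myeloma cells at 500 per well in 1536-well format treated with MIPE 4.0 library by pin transfer for 48 h at 37C, 5% CO2. Viability from ATP luminescence (CellTiter-Glo), normalized to DMSO (100%) and media-only (0%) wells.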
# [4] = Quantitative High-Throughput drug screen in 47 multiple myeloma cell lines against the NCATS MIPE library collection: KHM11_PLB cell viability assay (AID 1918962); further: nearly all actives have a fitted effect of over 35% in size; further: potency means the concentration at half of the fitted maximal effect
# In short: as §1
# [5] = Quantitative High-Throughput drug screen in 47 multiple myeloma cell lines against the NCATS MIPE library collection: JIM1_ECACC cell viability assay (AID 1918964; further: potency means the concentration at half of the fitted maximal effect)
# In short: as §1
# [6] = Quantitative High-Throughput drug screen in 47 multiple myeloma cell lines against the NCATS MIPE library collection: JJN3_DSMZ cell viability assay (AID 1918966; further: nearly all actives have a fitted effect of over 50% in size; further: potency means the concentration at half of the fitted maximal effect)
# In short: as §1
# [7] = Quantitative High-Throughput drug screen in 47 multiple myeloma cell lines against the NCATS MIPE library collection: H1112_PLB cell viability assay (AID 1918967; further: nearly all actives have a fitted effect of over 30% in size; further: potency means the concentration at half of the fitted maximal effect)
# In short: as §1
# [8] = Quantitative High-Throughput drug screen in 47 multiple myeloma cell lines against the NCATS MIPE library collection: Karpas25_ECACC cell viability assay (AID 1918968; further: nearly all actives have a fitted effect of over 35% in size; further: potency means the concentration at half of the fitted maximal effect)
# In short: as §1
# [9] = Quantitative High-Throughput drug screen in 47 multiple myeloma cell lines against the NCATS MIPE library collection: KMS27_JCRB cell viability assay (AID 1918970); conditions: KMS27 myeloma cells, CellTiter-Glo ATP viability, 48 h; viability (% of DMSO): at 45.8 µM (top of the series); further: nearly all actives have a fitted effect of over 30% in size; further: potency means the concentration at half of the fitted maximal effect
# In short: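 Myeloma cells (500 per well) were exposed to MIPE 4.0 compounds for 48 h at 37 °C, 5% CO2; viability was read as ATP luminescence with CellTiter-Glo, normalized to DMSO-only (100%) and media-only (0%) wells.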
# [10] = Quantitative High-Throughput drug screen in 47 multiple myeloma cell lines against the NCATS MIPE library collection: KMS12BM_JCRB cell viability assay (AID 1918971); further: potency means the concentration at half of the fitted maximal effect; nearly all actives have a fitted effect of over 35% in size
# In short: (§2)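 Steps: seed 500 cells per well; pin-transfer MIPE 4.0 library; incubate 48 h at 37C, 5% CO2, humidified; add CellTiter-Glo, 5 min room temperature; read luminescence.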
# [11] = Quantitative High-Throughput drug screen in 47 multiple myeloma cell lines against the NCATS MIPE library collection: KMS12PE_JCRB cell viability assay (AID 1918972); further: nearly all actives have a fitted effect of over 30% in size; further: potency means the concentration at half of the fitted maximal effect
# In short: as §2
# [12] = Quantitative High-Throughput drug screen in 47 multiple myeloma cell lines against the NCATS MIPE library collection: KMS20_JCRB cell viability assay (AID 1918973); further: nearly all actives have a fitted effect of over 45% in size; further: potency means the concentration at half of the fitted maximal effect
# In short: as §1
# [13] = Quantitative High-Throughput drug screen in 47 multiple myeloma cell lines against the NCATS MIPE library collection: KMS26_JCRB cell viability assay (AID 1918975); further: nearly all actives have a fitted effect of over 45% in size; further: potency means the concentration at half of the fitted maximal effect
# In short: as §2
# [14] = Quantitative High-Throughput drug screen in 47 multiple myeloma cell lines against the NCATS MIPE library collection: MMM1_PLB cell viability assay (AID 1918976); further: potency means the concentration at half of the fitted maximal effect; nearly all actives have a fitted effect of over 35% in size
# In short: (§3)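 Inhibition of viability over 48 h was scored by ATP content (CellTiter-Glo) in 500-cell wells. Zero and full viability were defined by media-only and DMSO-only wells.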
# [15] = Quantitative High-Throughput drug screen in 47 multiple myeloma cell lines against the NCATS MIPE library collection: NCIH929_DSMZ cell viability assay (AID 1918978); further: nearly all actives have a fitted effect of over 35% in size; further: potency means the concentration at half of the fitted maximal effect
# In short: as §3
# [16] = Quantitative High-Throughput drug screen in 47 multiple myeloma cell lines against the NCATS MIPE library collection: JIM3_ECACC cell viability assay (AID 1918963; further: nearly all actives have a fitted effect of over 35% in size)
# In short: as §1
# [17] = Quantitative High-Throughput drug screen in 47 multiple myeloma cell lines against the NCATS MIPE library collection: INA6_PLB cell viability assay (AID 1918965; further: nearly all actives have a fitted effect of over 55% in size; further: potency means the concentration at half of the fitted maximal effect)
# In short: as §2
# [18] = Quantitative High-Throughput drug screen in 47 multiple myeloma cell lines against the NCATS MIPE library collection: MOLP8_DSMZ cell viability assay (AID 1918977); further: potency means the concentration at half of the fitted maximal effect; nearly all actives have a fitted effect of over 45% in size
# In short: as §3
# [19] = Quantitative High-Throughput drug screen in 47 multiple myeloma cell lines against the NCATS MIPE library collection: KMS21BM_JCRB cell viability assay (AID 1918974); conditions: ATP luminescence, 48 h; viability: at 45.8 µM (top of the series)
# In short: as §1
SMILES,Potency [1],Potency [2],Potency [3],Potency [4],Potency [5],Potency [6],Potency [7],Potency [8],Potency [9],Potency [10],Potency [11],Potency [12],Potency [13],Potency [14],Potency [15],Potency [16],Potency [17],Potency [18],viability [19]
C[C@H](NCc1ccc2c(c1)nc(NC(=O)c1ccc(-c3cn[nH]c3)s1)n2CCc1ccccc1)C(C)(C)C,526 nM (active),743 nM (active),833 nM (active),590 nM (active),418 nM (active),1180 nM (active),1660 nM (active),1480 nM (active),418 nM (active),2350 nM (active),743 nM (active),935 nM (active),1870 nM (active),2350 nM (active),1050 nM (active),,,,
CC(C)(O)CC[C@@H](O)[C@](C)(O)[C@H]1CC[C@@]2(O)C3=CC(=O)[C@@H]4C[C@@H](O)[C@@H](O)C[C@]4(C)[C@@H]3CC[C@]12C,inactive,inactive,inactive,,inactive,inactive,inactive,inactive,inactive,,inactive,inactive,,,inactive,inactive,,,
CN(C)CCN1C(=O)c2cccc3cc(N)cc(c23)C1=O,29600 nM (active),26400 nM (active),18700 nM (active),7430 nM (active),18700 nM (active),20900 nM (active),18700 nM (active),18700 nM (active),,5260 nM (active),18700 nM (active),,20900 nM (active),11800 nM (active),8330 nM (active),,3320 nM (active),23500 nM (active),
O=S(=O)(O)CCSSCCS(=O)(=O)O,inactive,inactive,inactive,inactive,,,inactive,inactive,inactive,,,,inactive,,,inactive,inactive,,
C[C@@]12C[C@@]3(O)O[C@@H](O1)[C@]1(COC(=O)c4ccccc4)[C@@H]3C[C@@]12O[C@@H]1O[C@H](CO)[C@@H](O)[C@H](O)[C@@H]1O,inactive,inactive,inactive,,inactive,,inactive,inactive,inactive,,,,inactive,,inactive,inactive,,,
CCCCOc1ccc(C(=O)Nc2ccc(F)cc2F)cc1,inactive,inactive,inactive,,inactive,,inactive,inactive,inactive,,,,,,inactive,inactive,,,103% (active)
